# Results taken from PubChem BioAssay (NCATS).
# A number with no mark means an inactive call. Results filed as inconclusive are left out. Calls of active or inactive are those of the source. The call rests on the fitted dose curve; in most records, active means well fitted inhibition curve with a large enough effect; inconclusive means small, poorly fitted or top-dose-only effect; inactive means no such curve, though single readings can be large or run the other way.
# Assay: qHTS assay for measurement of the activity of small molecule inhibitors on Zika virus induced Caspase-3 activity in human astrocytoma cells (AID 1224859);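 further: plate controls were ZIKV-infected untreated cells for no effect and uninfected cells for full effect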
# Details: SNB-19 ZIKV-induced caspase-3/7, luminescence, 6 h; series mostly up to 45.7 µM; activity change, negative = inhibition: at the top concentration
# Method in brief: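 Compound added 1 h pre-infection; ZIKV 2 FFU/cell on SNB-19 cells, 6 h, 37 C/5% CO2. Caspase-Glo 3/7 luminescence; values as % inhibition of ZIKV-induced caspase activity.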
row,Structure (SMILES),"activity change, negative = inhibition"
1,CC(C)(C)[C@]1(O)C[C@@H]2OC(=O)C[C@@]23C(=O)O[C@@H]2OC(=O)[C@H](O)C213 (stereo partly drawn),-2.63%
2,O=C(Nc1ccncc1)C(=O)c1cn(Cc2ccc(Cl)cc2)c2ccccc12,39.1%
3,CN[C@@H]1C[C@@H](c2ccc(Cl)c(Cl)c2)c2ccccc21,6.82%
4,NC1=NC(=O)N2CC12 (stereo not drawn),43.2%
5,CC[C@@H]1[C@@H](C)O[C@@](O)([C@@H](C)[C@H](O)[C@H](C)[C@H]2OC(=O)C=CC=C[C@@H](C)[C@@H]([C@@H](C)[C@@H](O)[C@H](C)[C@@]3(O)C[C@H](O[C@H]4C[C@H](O)[C@H](O)[C@H](C)O4)[C@H](CC)[C@@H](C)O3)OC(=O)C=CC=C[C@@H]2C)C[C@H]1O[C@H]1C[C@H](O)[C@H](O)[C@H](C)O1,-24.5%
6,Nc1ccc([N+](=O)[O-])cc1,-9.01% [at 92.8 µM]
7,CCCN(CCC)[C@@H]1CCc2ccc(O)cc2C1,0.229%
8,NCCc1c[nH]c2ccccc12,-2.94%
9,CCCCCCCCCCCCCCCC[N+](C)(C)C,73.6%
10,O=S(=O)(CC1CS1)c1ccc(Oc2ccccc2)cc1 (stereo not drawn),41.7%
11,CC(C)[C@H]1C(=O)N[C@H](CO)Cc2c[nH]c3cccc(c23)N1C,-31.9%
12,CC1=C(C(=O)O)N2C(=O)[C@@H](N)[C@H]2SC1,14.8% [at 20.5 µM]
13,CS(=O)(=O)c1ccc(C(=O)C2C(=O)CCCC2=O)c([N+](=O)[O-])c1,-6.53% [at 92.8 µM]
14,CCCN(CCC)c1c([N+](=O)[O-])cc(S(N)(=O)=O)cc1[N+](=O)[O-],16.7% [at 92.8 µM]
15,CCCN1CCC[C@H](c2cccc(O)c2)C1,-5.65%
16,COc1cccc2c1[C@]13CCN(CC4CC4)[C@H](C2)[C@]1(OC)CCC(=O)C3,11.9%
17,CN1CCN(c2ccc([N+](=O)[O-])c3no[n+]([O-])c23)CC1,12.9%
18,CCOP(=O)(NC(C)C)Oc1ccc(SC)c(C)c1 (stereo not drawn),-6.81% [at 92.8 µM]
19,C[C@]12Cc3cn[nH]c3C[C@@H]1CC[C@@H]1[C@H]2CC[C@@]2(C)[C@H]1CC[C@]2(C)O,14.7%
20,Cc1cc(O)ccc1Cl,-0.0476%
21,NC1CCc2cc(O)c(O)cc2C1 (stereo not drawn),-10.4%
22,OCCCBr,14.4% [at 92.8 µM]
23,COC(C)(C)CCCC(C)C/C=C/C(C)=C/C(=O)OC(C)C (stereo not drawn),-3.17%
24,Oc1ccc2c3c1O[C@H]1[C@@H](O)C=C[C@H]4[C@@H](C2)NCC[C@@]341,1.18% [at 92.8 µM]
25,Nc1ccc(Cl)cc1N,15.2% [at 92.8 µM]
26,O=[N+]([O-])/N=C1\NCCN1Cc1ccc(Cl)nc1,10.7%
27,CCOC(=O)c1cncn1[C@H](C)c1ccccc1,8.91%
28,CN1C2CCC1CC(OC(=O)c1cc(Cl)cc(Cl)c1)C2 (stereo not drawn),4.78%
29,C[C@@H]1O[C@H](C[N+](C)(C)C)C[C@H]1O,-4.89%
30,ClC1=C(Cl)[C@]2(Cl)[C@@H]3[C@@H]4C[C@@H]([C@H]5O[C@@H]45)[C@@H]3[C@@]1(Cl)C2(Cl)Cl,36% [at 92.8 µM]

# Assay: qHTS Screen of the MIPE 4.0 Collection Against Ewings Sarcoma (TC71) (AID 1259253); further: nearly all actives have a fitted effect of over 40% in size; further: potency means the concentration at half of the fitted maximal effect;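 on viability (% of DMSO): 100% = DMSO-treated cells and 0% = medium-only wells without cells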
# Details: TC71 Ewing sarcoma viability, CellTiter-Glo, 48 h; series mostly up to 45.8 µM; viability (% of DMSO): at the top concentration
# Method in brief: (§1)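 Cells plated in serum-containing RPMI (5% FBS) and treated with compound dilutions for 48 h. Readout luminescent viability; normalization relied on vehicle (no inhibition) and media-only columns (full inhibition).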
Structure (SMILES),Potency,viability (% of DMSO) [%]
O=C(Nc1ccncc1)C(=O)c1cn(Cc2ccc(Cl)cc2)c2ccccc12,132 nM (active),–
CC[C@@H]1[C@@H](C)O[C@@](O)([C@@H](C)[C@H](O)[C@H](C)[C@H]2OC(=O)C=CC=C[C@@H](C)[C@@H]([C@@H](C)[C@@H](O)[C@H](C)[C@@]3(O)C[C@H](O[C@H]4C[C@H](O)[C@H](O)[C@H](C)O4)[C@H](CC)[C@@H](C)O3)OC(=O)C=CC=C[C@@H]2C)C[C@H]1O[C@H]1C[C@H](O)[C@H](O)[C@H](C)O1,590 nM (active),–
CN1[C@H]2CC(O)C[C@H]1[C@H]1O[C@H]12 (stereo partly drawn),26400 nM (active),–
CC(C)[C@H]1C(=O)N[C@H](CO)Cc2c[nH]c3cccc(c23)N1C,–,107
CN1CCN(c2ccc([N+](=O)[O-])c3no[n+]([O-])c23)CC1,23500 nM (active),–
C[C@]12Cc3cn[nH]c3C[C@@H]1CC[C@@H]1[C@H]2CC[C@@]2(C)[C@H]1CC[C@]2(C)O,2960 nM (active),–

# Assay: qHTS Screen of the MIPE 4.0 Collection Against Ewings Sarcoma (EW8) (AID 1259255); further: nearly all actives have a fitted effect of over 35% in size; further: potency means the concentration at half of the fitted maximal effect;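 on viability: 100% = DMSO-treated cells and 0% = medium-only wells without cells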
# Details: EW8 Ewing sarcoma viability, CellTiter-Glo, 48 h; series mostly up to 45.8 µM; viability: at the top concentration
# Method in brief: as §1
Structure (SMILES),viability [%],Potency
CC(C)(C)[C@]1(O)C[C@@H]2OC(=O)C[C@@]23C(=O)O[C@@H]2OC(=O)[C@H](O)C213 (stereo partly drawn),95.4,–
O=C(Nc1ccncc1)C(=O)c1cn(Cc2ccc(Cl)cc2)c2ccccc12,–,93.5 nM (active)
NC1=NC(=O)N2CC12 (stereo not drawn),83.8,–
CC[C@@H]1[C@@H](C)O[C@@](O)([C@@H](C)[C@H](O)[C@H](C)[C@H]2OC(=O)C=CC=C[C@@H](C)[C@@H]([C@@H](C)[C@@H](O)[C@H](C)[C@@]3(O)C[C@H](O[C@H]4C[C@H](O)[C@H](O)[C@H](C)O4)[C@H](CC)[C@@H](C)O3)OC(=O)C=CC=C[C@@H]2C)C[C@H]1O[C@H]1C[C@H](O)[C@H](O)[C@H](C)O1,–,590 nM (active)
CN1[C@H]2CC(O)C[C@H]1[C@H]1O[C@H]12 (stereo partly drawn),–,23500 nM (active)
O=S(=O)(CC1CS1)c1ccc(Oc2ccccc2)cc1 (stereo not drawn),–,20900 nM (active)
CC(C)[C@H]1C(=O)N[C@H](CO)Cc2c[nH]c3cccc(c23)N1C,114,–
COc1cccc2c1[C@]13CCN(CC4CC4)[C@H](C2)[C@]1(OC)CCC(=O)C3,120,–
CN1CCN(c2ccc([N+](=O)[O-])c3no[n+]([O-])c23)CC1,–,23500 nM (active)
C[C@]12Cc3cn[nH]c3C[C@@H]1CC[C@@H]1[C@H]2CC[C@@]2(C)[C@H]1CC[C@]2(C)O,–,2960 nM (active)
CCOC(=O)c1cncn1[C@H](C)c1ccccc1,130,–
O=C1CCC[C@@H]2[C@H]3CCCN4CCC[C@@H](CN12)[C@@H]34,108,–
